Data reported in the supplement of paper PMC10849652.
Targets with a hit are over-represented here; the source holds about 7,900 in all. About 0.6% of all pairs of compound and target were hits. A number with no mark means an inactive call.

What was measured:
Assay in all cases: log2 fold change, soluble protein after heating vs DMSO (PISA); higher = thermal stabilisation; K562 cells, 10 uM, 30 min; active = over 0.2 and 3.5 SD of the protein, either way, in both replicates (recomputed)
[1] = compound: COC1=CC=C(C=C1)CN2C=CC3=C2C=C(C=C3)C(=O)NO
Outline: (§1)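 K562 cells at 2×10^6 cells/mL were treated for 30 min with 10 μM compound, and aliquots were heated for 3 min over 48°C-58°C before pooling. Extraction used PBS with 0.5% NP-40 at 4°C, and soluble protein was the supernatant after 21,000xg for 90 min, measured by TMTpro 16plex LC-MS/MS with channel sums equalised. Thermal stability values, relative to control samples and from duplicates, are log2 fold changes.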

[2] = compound: CON(C)C(=O)N1N=C(c2cc(F)ccc2F)S[C@@]1(CCCN)c1ccccc1 [filanesib]
Outline: as §1

[3] = compound: CO[C@H]1C[C@@H]2CC[C@@H](C)[C@@](O)(O2)C(=O)C(=O)N2CCCC[C@H]2C(=O)O[C@H]([C@H](C)C[C@@H]2CC[C@H](n3cnnn3)[C@H](OC)C2)CC(=O)[C@H](C)/C=C(\C)[C@@H](O)[C@@H](OC)C(=O)[C@H](C)C[C@H](C)/C=C/C=C/C=C/1C [zotarolimus]
Outline: as §1

[4] = compound: COc1cc(C(=O)O)ccc1NC(=O)[C@@H]1N[C@@H](CC(C)(C)C)[C@](C#N)(c2ccc(Cl)cc2F)[C@H]1c1cccc(Cl)c1F [idasanutlin]
Outline: as §1

[5] = compound: COc1cc(Nc2ncc3c(n2)-c2ccc(Cl)cc2C(c2c(F)cccc2OC)=NC3)ccc1C(=O)O [alisertib]
Outline: as §1

[6] = compound: COc1cc2nc(-c3cc(F)ccc3O)nc(N[C@@H]3CNC[C@H]3C(C)(C)O)c2cc1OC
Outline: as §1

[7] = compound: COc1cc2ncnc(Nc3ccc(F)c(Cl)c3)c2cc1OCCCN1CCOCC1 [gefitinib]
Outline: as §1

[8] = compound: COc1cccc2cc(-c3nc([C@H]4CC[C@H](C(=O)O)CC4)n4ncnc(N)c34)[nH]c12
Outline: as §1

[9] = compound: CS(=O)(=O)CCNCc1ccc(-c2ccc3ncnc(Nc4ccc(OCc5cccc(F)c5)c(Cl)c4)c3c2)o1 [lapatinib]
Outline: as §1

[10] = compound: CS(=O)(=O)N1CCN(Cc2cc3nc(-c4cccc5[nH]ncc45)nc(N4CCOCC4)c3s2)CC1 [pictilisib]
Outline: as §1

Sequence of UniProt Q86WA8 (Q86WA8 whole entry, looked up): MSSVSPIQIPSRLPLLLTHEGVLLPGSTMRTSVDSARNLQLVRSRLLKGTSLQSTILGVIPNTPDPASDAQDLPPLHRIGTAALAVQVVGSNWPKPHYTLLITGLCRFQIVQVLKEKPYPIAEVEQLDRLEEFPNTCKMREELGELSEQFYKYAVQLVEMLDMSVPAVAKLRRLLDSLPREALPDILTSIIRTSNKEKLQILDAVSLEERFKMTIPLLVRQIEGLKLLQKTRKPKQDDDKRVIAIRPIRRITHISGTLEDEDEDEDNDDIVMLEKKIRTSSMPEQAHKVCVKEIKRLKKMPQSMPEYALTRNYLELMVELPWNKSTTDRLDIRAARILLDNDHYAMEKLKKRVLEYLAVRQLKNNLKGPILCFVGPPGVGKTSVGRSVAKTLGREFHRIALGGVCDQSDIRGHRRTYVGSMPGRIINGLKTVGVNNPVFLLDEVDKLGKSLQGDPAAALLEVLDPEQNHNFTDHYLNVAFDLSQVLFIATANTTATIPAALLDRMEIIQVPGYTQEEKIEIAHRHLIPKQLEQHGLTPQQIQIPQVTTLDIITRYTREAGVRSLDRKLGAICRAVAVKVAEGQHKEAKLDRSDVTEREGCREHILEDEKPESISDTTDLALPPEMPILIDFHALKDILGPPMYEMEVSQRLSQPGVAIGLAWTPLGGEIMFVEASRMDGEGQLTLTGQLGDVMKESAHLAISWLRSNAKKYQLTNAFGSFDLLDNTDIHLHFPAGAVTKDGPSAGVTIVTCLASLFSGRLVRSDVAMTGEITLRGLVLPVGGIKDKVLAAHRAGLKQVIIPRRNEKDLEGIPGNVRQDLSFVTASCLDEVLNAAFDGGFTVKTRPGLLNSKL
Sequence of UniProt Q9BPX6 (Q9BPX6 whole entry, looked up): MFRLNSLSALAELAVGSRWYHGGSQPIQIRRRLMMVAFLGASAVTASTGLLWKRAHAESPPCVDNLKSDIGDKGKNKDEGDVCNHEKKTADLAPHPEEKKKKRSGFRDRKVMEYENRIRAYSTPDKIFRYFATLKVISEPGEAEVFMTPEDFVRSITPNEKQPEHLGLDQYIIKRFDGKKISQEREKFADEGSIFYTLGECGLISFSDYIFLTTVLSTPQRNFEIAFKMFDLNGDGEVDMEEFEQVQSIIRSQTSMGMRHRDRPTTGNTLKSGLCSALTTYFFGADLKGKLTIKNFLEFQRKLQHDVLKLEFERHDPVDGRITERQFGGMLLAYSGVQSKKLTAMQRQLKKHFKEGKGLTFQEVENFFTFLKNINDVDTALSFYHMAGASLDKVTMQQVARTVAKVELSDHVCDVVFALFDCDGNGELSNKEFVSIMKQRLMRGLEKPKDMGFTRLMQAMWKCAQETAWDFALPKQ
Sequence of UniProt Q14145 (Q14145 whole entry, looked up): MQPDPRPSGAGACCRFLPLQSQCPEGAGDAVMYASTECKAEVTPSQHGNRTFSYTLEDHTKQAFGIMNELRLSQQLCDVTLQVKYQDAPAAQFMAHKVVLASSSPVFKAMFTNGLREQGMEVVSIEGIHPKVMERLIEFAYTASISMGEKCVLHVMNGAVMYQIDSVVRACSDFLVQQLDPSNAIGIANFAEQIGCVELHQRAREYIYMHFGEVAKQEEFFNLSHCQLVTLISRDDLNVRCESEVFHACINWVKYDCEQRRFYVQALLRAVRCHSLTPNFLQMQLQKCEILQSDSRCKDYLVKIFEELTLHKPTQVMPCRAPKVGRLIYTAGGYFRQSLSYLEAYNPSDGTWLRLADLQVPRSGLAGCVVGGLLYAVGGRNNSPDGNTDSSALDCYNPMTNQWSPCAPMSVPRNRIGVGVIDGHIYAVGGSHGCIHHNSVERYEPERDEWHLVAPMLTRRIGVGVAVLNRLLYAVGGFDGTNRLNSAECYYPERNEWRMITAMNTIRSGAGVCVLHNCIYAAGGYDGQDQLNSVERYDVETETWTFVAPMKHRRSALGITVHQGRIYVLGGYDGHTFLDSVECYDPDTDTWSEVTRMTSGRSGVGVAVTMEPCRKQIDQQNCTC
Sequence of UniProt Q8IWA4 (Q8IWA4 whole entry, looked up): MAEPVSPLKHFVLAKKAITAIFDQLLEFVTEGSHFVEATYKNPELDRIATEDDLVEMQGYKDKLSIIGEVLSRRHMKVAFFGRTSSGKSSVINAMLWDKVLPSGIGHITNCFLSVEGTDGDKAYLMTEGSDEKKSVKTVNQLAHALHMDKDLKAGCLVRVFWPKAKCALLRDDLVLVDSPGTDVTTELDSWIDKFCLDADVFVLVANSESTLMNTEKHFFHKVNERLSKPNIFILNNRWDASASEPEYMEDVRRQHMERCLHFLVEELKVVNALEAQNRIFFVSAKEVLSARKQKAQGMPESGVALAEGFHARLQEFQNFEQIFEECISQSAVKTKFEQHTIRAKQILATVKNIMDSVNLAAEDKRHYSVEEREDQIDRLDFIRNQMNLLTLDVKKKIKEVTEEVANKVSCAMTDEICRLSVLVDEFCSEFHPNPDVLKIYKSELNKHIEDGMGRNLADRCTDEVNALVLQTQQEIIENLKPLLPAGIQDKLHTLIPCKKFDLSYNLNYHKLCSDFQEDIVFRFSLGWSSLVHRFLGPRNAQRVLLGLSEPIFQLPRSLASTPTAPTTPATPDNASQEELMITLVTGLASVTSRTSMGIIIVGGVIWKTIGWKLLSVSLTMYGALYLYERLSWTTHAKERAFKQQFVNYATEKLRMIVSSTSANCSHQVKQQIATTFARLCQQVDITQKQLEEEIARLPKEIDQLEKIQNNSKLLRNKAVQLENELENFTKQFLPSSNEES
Sequence of UniProt P36507 (P36507 whole entry, looked up): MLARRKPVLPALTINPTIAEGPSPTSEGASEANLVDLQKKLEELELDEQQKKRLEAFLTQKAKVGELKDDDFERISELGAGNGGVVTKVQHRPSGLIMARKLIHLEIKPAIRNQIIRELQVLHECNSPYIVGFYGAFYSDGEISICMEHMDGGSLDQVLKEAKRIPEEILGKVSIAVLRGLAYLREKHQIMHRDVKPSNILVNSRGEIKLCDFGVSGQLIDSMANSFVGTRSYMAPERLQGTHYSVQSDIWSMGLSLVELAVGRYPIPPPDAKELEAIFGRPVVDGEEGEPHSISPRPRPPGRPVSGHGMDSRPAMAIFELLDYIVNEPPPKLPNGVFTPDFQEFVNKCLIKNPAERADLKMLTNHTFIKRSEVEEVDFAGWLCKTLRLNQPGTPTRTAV
Sequence of UniProt P22692 (P22692 whole entry, looked up): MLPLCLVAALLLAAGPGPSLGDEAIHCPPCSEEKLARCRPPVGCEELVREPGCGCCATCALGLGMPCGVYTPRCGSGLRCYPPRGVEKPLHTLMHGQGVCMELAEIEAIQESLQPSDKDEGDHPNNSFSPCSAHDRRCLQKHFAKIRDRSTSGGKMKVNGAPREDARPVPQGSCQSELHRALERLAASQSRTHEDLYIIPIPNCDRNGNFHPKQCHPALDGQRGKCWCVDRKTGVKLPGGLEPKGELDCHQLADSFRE
Sequence of UniProt Q96P70 (Q96P70 whole entry, looked up): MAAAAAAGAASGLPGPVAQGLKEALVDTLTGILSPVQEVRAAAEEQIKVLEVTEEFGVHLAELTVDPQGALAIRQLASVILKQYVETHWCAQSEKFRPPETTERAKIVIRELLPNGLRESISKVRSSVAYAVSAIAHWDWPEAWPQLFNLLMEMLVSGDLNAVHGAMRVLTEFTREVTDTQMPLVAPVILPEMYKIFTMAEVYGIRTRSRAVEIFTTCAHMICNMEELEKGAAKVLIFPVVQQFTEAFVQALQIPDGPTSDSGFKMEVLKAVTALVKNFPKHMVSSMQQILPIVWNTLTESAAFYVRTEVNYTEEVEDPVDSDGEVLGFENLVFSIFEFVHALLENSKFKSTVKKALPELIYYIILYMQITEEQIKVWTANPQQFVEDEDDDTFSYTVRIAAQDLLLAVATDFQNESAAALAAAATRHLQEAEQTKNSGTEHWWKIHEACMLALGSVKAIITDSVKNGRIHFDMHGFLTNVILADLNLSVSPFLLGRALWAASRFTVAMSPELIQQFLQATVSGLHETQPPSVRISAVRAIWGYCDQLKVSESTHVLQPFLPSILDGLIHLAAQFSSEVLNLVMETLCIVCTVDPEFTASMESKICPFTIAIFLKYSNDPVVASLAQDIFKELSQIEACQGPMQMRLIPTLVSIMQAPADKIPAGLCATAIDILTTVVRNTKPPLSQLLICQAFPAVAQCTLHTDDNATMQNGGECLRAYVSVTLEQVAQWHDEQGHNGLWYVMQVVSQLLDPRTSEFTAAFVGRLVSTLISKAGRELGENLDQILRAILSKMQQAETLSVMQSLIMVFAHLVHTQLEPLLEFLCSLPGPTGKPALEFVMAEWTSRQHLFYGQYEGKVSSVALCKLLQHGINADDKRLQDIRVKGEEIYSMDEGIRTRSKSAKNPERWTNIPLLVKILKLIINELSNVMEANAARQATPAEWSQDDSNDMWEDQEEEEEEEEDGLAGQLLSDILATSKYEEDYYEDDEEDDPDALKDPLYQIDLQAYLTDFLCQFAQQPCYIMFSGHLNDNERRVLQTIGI
Sequence of UniProt Q9H0B6 (Q9H0B6 whole entry, looked up): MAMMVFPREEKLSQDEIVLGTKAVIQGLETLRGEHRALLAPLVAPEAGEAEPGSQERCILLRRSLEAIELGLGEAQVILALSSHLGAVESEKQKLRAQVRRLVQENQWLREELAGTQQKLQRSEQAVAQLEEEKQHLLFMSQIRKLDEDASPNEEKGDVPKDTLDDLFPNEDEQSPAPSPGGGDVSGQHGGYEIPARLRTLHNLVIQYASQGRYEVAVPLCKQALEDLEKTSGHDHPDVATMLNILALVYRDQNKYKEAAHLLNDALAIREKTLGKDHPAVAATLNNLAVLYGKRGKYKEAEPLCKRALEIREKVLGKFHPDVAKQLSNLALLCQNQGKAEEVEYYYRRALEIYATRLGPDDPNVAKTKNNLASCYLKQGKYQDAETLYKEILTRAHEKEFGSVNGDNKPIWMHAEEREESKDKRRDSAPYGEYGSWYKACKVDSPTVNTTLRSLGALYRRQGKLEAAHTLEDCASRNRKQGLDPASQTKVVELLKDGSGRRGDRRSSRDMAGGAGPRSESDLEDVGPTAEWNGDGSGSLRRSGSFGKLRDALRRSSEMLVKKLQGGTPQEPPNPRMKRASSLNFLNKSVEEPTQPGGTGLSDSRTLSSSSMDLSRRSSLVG

Target | log2 fold change [1] | log2 fold change [2] | log2 fold change [3] | log2 fold change [4] | log2 fold change [5] | log2 fold change [6] | log2 fold change [7] | log2 fold change [8] | log2 fold change [9] | log2 fold change [10]
IPO7 (UniProt O95373) | 0.053 | -0.094 | 0.014 | -0.103 | -0.087 | -0.111 | 0 | -0.014 | -0.008 | -0.006
IPO9 (UniProt Q96P70) | 0.014 | -0.005 | 0.052 | -0.089 | -0.016 | -0.054 | 0.088 | 0.065 | 0.011 | 0.031
MFN1 (UniProt Q8IWA4) | 0.042 | -0.182 | 0.06 | 0.034 | 0.262 | -0.523 (active) | 0.017 | 0.03 | 0.002 | 0.024
KIF11 (UniProt P52732) | -0.004 | 1.1 (active) | 0.074 | 0.026 | 0.011 | 0.043 | -0.002 | -0.063 | -0.018 | 0.046
MFSD5 isoform 2 (UniProt Q6N075) | 0.037 | 0.018 | -0.149 | -0.058 | 0.011 | -0.026 | 0.039 | 0.12 | 0.045 | 0.062
MED1 (UniProt Q15648) | -0.051 | 0.116 | 0.042 | 0.056 | -0.056 | -0.063 | -0.039 | 0.016 | 0.114 | 0.077
KHDC4 (UniProt Q7Z7F0) | 0.14 | -0.025 | 0.035 | -0.043 | -0.003 | 0.025 | 0.015 | -0.026 | -0.025 | -0.028
MAP2K2 (UniProt P36507) | -0.014 | -0.061 | 0.018 | 0 | -0.103 | -0.011 | -0.011 | 0.007 | -0.069 | -0.023
KSR1 (UniProt Q8IVT5) | 0.015 | 0.033 | 0.016 | 0.034 | 0.123 | -0.329 | -0.028 | 0.126 | 0.087 | 0.176
LONP2 (UniProt Q86WA8) | -0.002 | -0.019 | -0.02 | -0.177 | -0.115 | 0.375 | 0.129 | 0.015 | 0.1 | -0.041
KLC2 (UniProt Q9H0B6) | 0.06 | -0.038 | -0.028 | -0.065 | -0.047 | -0.133 | 0.017 | 0 | -0.005 | 0.083
KEAP1 (UniProt Q14145) | 0.005 | 0.028 | 0.036 | -0.019 | -0.018 | 0.005 | 0.03 | -0.066 | 0.007 | -0.02
LIAS (UniProt O43766) | -0.131 | -0.049 | -0.097 | -0.032 | -0.041 | 0.132 | 0.014 | 0.036 | -0.051 | 0.078
MICU1 isoform 3 (UniProt Q9BPX6) | -0.047 | -0.031 | -0.034 | 0.05 | -0.011 | -0.278 (active) | 0.02 | -0.056 | 0.019 | -0.038
MAGOHB (UniProt Q96A72) | -0.012 | 0.018 | 0.054 | -0.027 | 0.011 | 0.144 | 0 | 0.024 | -0.018 | 0.005
IGFBP4 (UniProt P22692) | -0.075 | 0.012 | -0.31 | 0.392 (active) | 0.009 | -0.024 | -0.107 | 0.179 | -0.036 | -0.022
